Assay outcomes deposited in PubChem BioAssay by National Center for Advancing Translational Sciences (NCATS).
LASV entry inh – inhibitors of Lassa virus binding or cell entry; Potency, µM (titrated, usually from 37.9 µM), without a hit: top-dose activity change, negative = inhibition, hits mostly inhibitors; Lassa virus pseudotype entry inhibition, cell reporter; 300,000 compounds, 1.2% hits; AID 540256; calls by dose curve; tested in HEK293 cells; further: potency means the concentration at half of the fitted maximal effect; on the % scale 0 is the no-effect control and ±100 the full control effect; nearly all actives have a fitted effect of over 50% in size
Marburg entry inh – blocks Marburg virus binding to or entry into cells. Potency, µM (top dose mostly 37.8 µM), for inactives: at the top dose activity change, negative = inhibition, actives largely listed as inhibitors. AID 540276. 300,000 compounds, 1.8% hits. Marburg virus pseudotyped entry inhibition, cell reporter; calls by dose curve; tested in HEK293 cells; further: potency means the concentration at half of the fitted maximal effect; on the % scale 0 is the no-effect control and ±100 the full control effect
Shiga toxin inh – Shiga toxin inhibition; Vero cells, Shiga toxin protein synthesis inhibition reporter; inhibition, % at 38.7 µM; 290,000 compounds, 9.2% hits; AID 2315; in the data active means inhibition mostly above about 28%, no sharp cut-off; inactive means mostly below about 43%; further: 0% is about no effect
Vaccinia Venus – vaccinia inhibition (Venus reporter); AID 720580; Vaccinia virus Venus reporter expression, fluorescence; Potency, µM (series often up to 36.5 µM), for the others: at the highest dose activity change, negative = inhibition, usual class: inhibitors; 330,000 compounds, 0.46% hits; calls by dose curve; tested in A549 cells; further: potency means the concentration at half of the fitted maximal effect; on the % scale 0 is the no-effect control and ±100 the full control effect; nearly all actives have a fitted effect of over 30% in size
Vaccinia mCherry – vaccinia inhibition (mCherry reporter). Vaccinia virus mCherry reporter infection, fluorescence. Potency, µM (doses to about 36.5 µM), without a hit: top-dose activity change, negative = inhibition, actives largely listed as inhibitors. 310,000 compounds, 0.63% hits. AID 720579; calls by dose curve; tested in A549 cells; further: potency means the concentration at half of the fitted maximal effect; on the % scale 0 is the no-effect control and ±100 the full control effect; nearly all actives have a fitted effect of over 35% in size
CHX counter – counter-screen hit for Shiga toxin inhibitors, cycloheximide | max response, % | AID 2314 | cell reporter, cycloheximide protein synthesis inhibition counterscreen | 300,000 compounds, 12% hits; in the data active means max response mostly above about 13%, no sharp cut-off; inactive means mostly below about 14%; further: read at 38.3 µM for the half of the compounds with a filed dose; 0% is about no effect
* = called active by the depositor; i = inactive; u = inconclusive; x = no result shown; [ ] = dose if it differs, or a comment. The entries come from a sample that favours hits as a whole.

SMILES	LASV entry inh	Marburg entry inh	Shiga toxin inh	Vaccinia Venus	Vaccinia mCherry	CHX counter
Clc1ccccc1Sc1ccc(-c2ccccn2)s1	-4%	2%	38	-7%	i	8
O=C(COC(=O)c1cc(Br)ccc1O)c1ccc(F)cc1	-4%	17%	x	-14%	i	x
CCN(CC)c1ccc(/C=N/Nc2nn[nH]n2)cc1	x	x	26	x	x	7
CCCc1nc(SCc2ccc(OCC)cc2)n[nH]1	1%[46.1 µM]	u	69	-13%	i	5
CC(=O)Nc1ccc(Nc2ccccc2)cc1	x	x	59*	x	x	27*
CCCCc1nc2cc(C(=O)N(C)C(C)c3ccccn3)ccc2o1 (configuration not stated)	x	x	30*	x	x	23*
CN1C(=O)C[C@@H](N2CCN(c3ccc(Cl)c(Cl)c3)CC2)C1=O	x	-8%	x	x	x	x
Cc1cc(C)n2ncc(/C(N)=N/OC(=O)Nc3ccc(Cl)cc3)c2n1	x	x	48	x	x	20*
CC(C)(C)c1ccc(/C=C/C(=O)N2CCCCC2)cc1	x	x	81*	x	x	51*
Cc1ccccc1CN1CCN(C(=O)c2ccco2)CC1	u	u	36	-5%	-13%	33*
Cc1ccc(C(=O)N/C(=C/c2ccc(-c3ccc([N+](=O)[O-])cc3)o2)C(=O)NCCCN(C)C)cc1	u	4µM*	x	11µM*	u	x
CCOC(=O)c1cccc(NC(=O)c2cc(CN3CCOCC3)on2)c1	-1%[46.1 µM]	x	x	-2%	4%	x
COC(=O)c1ccc(CNC(=O)c2ccc(OC)c(S(=O)(=O)NC3CC3)c2)cc1	x	x	x	-13%	-23%	x
O=C(O)c1ccc(/C=N/Nc2ncc(Cl)cc2Cl)cc1	x	x	65*	x	x	21
COCCN1Cc2cccc(C(=O)Nc3cc(C)cc(C)c3)c2C1=O	3%	u	-3	-16%	-19%	1
COc1ccc(NC(=O)CCN2C(=O)[C@@H]3[C@H](C2=O)[C@H]2C=C[C@@H]3C2)cc1	x	x	33	-6%	-10%	2
COc1ccc(CCNC(=O)c2ccc3nc[nH]c3c2)cc1	19%[46.1 µM]	u	-24	-8%	-18%	-3
COC(=O)N/N=C/c1cn(CCCOc2ccccc2)c2ccccc12	u	16µM*	72*	u	u	40*
Cc1cc(NCC2CCCCC2)nc2ccccc12	x	1µM*	51*	-19%	u	38*
Cc1cc(Cl)ccc1OCC(=O)Nc1nc(-c2cccnc2)cs1	x	x	12	x	x	1
CN(C)c1c(F)cc(C(=O)NCc2ccccc2)cc1F	x	x	5	x	x	20*
Cc1cccn2cc(-c3cccc(NC(=O)c4cccs4)c3)nc12	29%	u	71*	-22%	-23%	32*
CCOC(=O)[C@]12C[C@@H]3OCCN(C(=O)N[C@@H]1c1ccccc1)[C@@H]32	x	2%[14.2 µM]	x	x	x	x
O=C(Nc1ccc(CN2CCOCC2)cc1)c1cc2ccccc2o1	-9%	u	64*	-20%	-10%	34*
COCCN(C(=O)COC(=O)Cc1ccc(Cl)cc1)c1c(N)n(Cc2ccccc2)c(=O)[nH]c1=O	x	x	x	-7%	i	x
CC(C)=CCC12CC3[C@@H](O)C(C(=O)c4ccccc4)(C1=O)C(=O)C(CC=C(C)C)(C2=O)C3(C)C (some centres not stated)	u	-26%[14.2 µM]	x	x	x	x
